Eight molecules from PubChem BioAssay (NCI) can be followed below.

This is part of a sample that, as a whole, favours compounds with a hit. Of some 83,000 tested, about 20% had one in any assay.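 Single-concentration screen, 48 h exposure, 96-well plates. Endpoint: percent growth. Below 10 = active.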 A number with no mark means an inactive call. Active and inactive are the calls of the source.

Among the test systems are NCI-H23 lung; NCI-H226 lung; NCI-H322M lung; HOP-62 NSCLC; NCI-H460 lung; HOP-92 NSCLC; NCI-H522 lung; A549/ATCC NSCLC; 786-0 renal; COLO 205 colon; DU-145 prostate; K-562 leukemia; MALME-3M melanoma; MDA-MB-231 breast; RXF 393 renal; SF-268 CNS; SF-295 CNS; SF-539 CNS; UACC-257 melanoma; M14 melanoma.
Holding throughout (test): NCI-60 one-dose screen, 48 h (100 = growth as untreated, 0 = no growth, -100 = all killed)
Common to all, as to settings: 10 µM unless noted

Turning to `CCN(C)S(=O)(=O)Nc1cccc(Nc2ncnc3cc(NC(=O)CCl)ccc23)c1Cl`, the growth in the experiment with NCI-H23 lung is -27.1% (active); in the experiment on NCI-H226 lung, 6.77% (active); in the experiment on NCI-H322M lung, 73.9%; in the experiment with HOP-62 NSCLC, -50.1% (active); with NCI-H460 lung, -22.5% (active); with HOP-92 NSCLC, 24.6%. For the same molecule, the growth is -70.6% (active) with NCI-H522 lung; 18.5% with A549/ATCC NSCLC; -82.8% (active) with 786-0 renal; -33.9% (active) in the experiment on COLO 205 colon; -49.8% (active) in the experiment with DU-145 prostate; 4.5% (active) in the experiment on K-562 leukemia. Also, the growth in the experiment on MALME-3M melanoma was -51.7% (active); with MDA-MB-231 breast, -38.4% (active); in the experiment on RXF 393 renal, -11.9% (active); in the experiment with SF-268 CNS, 7.08% (active); in the experiment on SF-295 CNS it was 15.3%; in the experiment on SF-539 CNS it was -40.3% (active). In addition, the values for the growth in the experiment with UACC-257 melanoma and in the experiment on M14 melanoma were 34.4% and 15.1%, respectively.
Regarding `CCC(C(=O)[C@@H](C)[C@@H](O)[C@H](C)[C@@H]1O[C@@H]([C@@H](CC)C(=O)ONC(=O)c2ccccc2)CC[C@@H]1C)[C@H]1O[C@]2(C=CC(=O)[C@]3(CC[C@@](C)([C@H]4CC[C@](O)(CC)[C@H](C)O4)O3)O2)[C@H](C)C[C@@H]1C` (stereo not given in full), the growth with NCI-H23 lung was -49.7% (active); in the experiment with NCI-H226 lung, 42%; in the experiment with NCI-H322M lung, 37.4%; in the experiment on HOP-62 NSCLC it was 26.5%; in the experiment with NCI-H460 lung, -57.8% (active); in the experiment on HOP-92 NSCLC it was -62.2% (active). For the same molecule, the growth in the experiment with NCI-H522 lung was -25.9% (active); in the experiment with A549/ATCC NSCLC, -19.6% (active); in the experiment with 786-0 renal, 9.1% (active); in the experiment with COLO 205 colon, -26% (active); with DU-145 prostate it was -13% (active); with K-562 leukemia it was -6.87% (active). For the same molecule, the growth was -24.7% (active) with MALME-3M melanoma; -53.2% (active) in the experiment with MDA-MB-231 breast; -6.41% (active) in the experiment on RXF 393 renal; 28.4% in the experiment with SF-268 CNS; 1.07% (active) with SF-295 CNS; -62.8% (active) in the experiment with SF-539 CNS. The growth in the experiment with UACC-257 melanoma was 32%; in the experiment with M14 melanoma, 21.1%.
With `COCCn1cc(-c2csc(-c3cn(C)c4ccc(Br)cc34)n2)c2cccnc21`, the growth is 76.1% in the experiment on NCI-H23 lung; 86.4% in the experiment with NCI-H226 lung; 74.2% in the experiment on NCI-H322M lung; 70.8% in the experiment on HOP-62 NSCLC; 26.8% with NCI-H460 lung; 65.3% with HOP-92 NSCLC. For the same molecule, the growth with NCI-H522 lung was -35.7% (active); with A549/ATCC NSCLC, 40.2%; in the experiment with 786-0 renal, 19.8%; in the experiment on COLO 205 colon it was 46.6%; with DU-145 prostate, 62.5%; with K-562 leukemia it was -9.15% (active). The growth was 96.6% in the experiment with MALME-3M melanoma; 42.9% with MDA-MB-231 breast; 68.8% in the experiment on RXF 393 renal; 64.8% with SF-268 CNS; 33.9% in the experiment with SF-295 CNS; 70.1% in the experiment on SF-539 CNS. Besides, the growth is 63.7% in the experiment with UACC-257 melanoma and 42.9% in the experiment on M14 melanoma.
With `Cc1ccc(/C=C2\COc3ccc(O)cc3C2=O)cc1`, the growth with NCI-H23 lung is 94.7%; in the experiment with NCI-H226 lung, 97.3%; in the experiment with NCI-H322M lung it was 99.6%; in the experiment with HOP-62 NSCLC it was 103%; in the experiment with NCI-H460 lung it was 100%; with HOP-92 NSCLC it was 97.4%. Besides, the growth was 4.44% (active) in the experiment on NCI-H522 lung; 89.7% in the experiment on A549/ATCC NSCLC; 86.7% with 786-0 renal; 94.3% with COLO 205 colon; 103% in the experiment on DU-145 prostate; 17.9% in the experiment with K-562 leukemia. Also, the growth in the experiment with MALME-3M melanoma was 90.3%; in the experiment with MDA-MB-231 breast it was 90.7%; in the experiment on RXF 393 renal it was 96.3%; in the experiment with SF-268 CNS, 86.3%; with SF-295 CNS, 105%; in the experiment with SF-539 CNS, 98.7%. Moreover, the results for the growth with UACC-257 melanoma and in the experiment on M14 melanoma were 103% and 93.1%, respectively.
Turning to `COc1ccc(-c2ccc(=O)oc2-c2cc(OC)c(OC)c(OC)c2)cc1O`, the growth in the experiment on NCI-H23 lung is 25.9%; in the experiment with NCI-H226 lung it was 42.7%; in the experiment on NCI-H322M lung it was 43.5%; in the experiment on HOP-62 NSCLC, -29% (active); with NCI-H460 lung, -18% (active); with HOP-92 NSCLC, 89%. For the same molecule, the growth is -11.7% (active) in the experiment with NCI-H522 lung; 15.9% with A549/ATCC NSCLC; -6.12% (active) in the experiment with 786-0 renal; 12.5% in the experiment with COLO 205 colon; -53.4% (active) with DU-145 prostate; -25.7% (active) in the experiment with K-562 leukemia. Further, the growth in the experiment on MALME-3M melanoma was 54.1%; in the experiment with MDA-MB-231 breast, 15.9%; in the experiment with RXF 393 renal, 3.35% (active); with SF-268 CNS, 5.78% (active); in the experiment on SF-295 CNS, -21.7% (active); with SF-539 CNS, -19.2% (active). Also, the growth in the experiment with UACC-257 melanoma is 25.1%; in the experiment on M14 melanoma it was -32.6% (active).
As to `CCN(CC)CC(O)COc1c(Br)c(Br)c(Br)c2c1OC(C)(C)C2` (stereo not given), the growth with NCI-H23 lung was 96.1%; in the experiment with NCI-H226 lung, 46.4%; in the experiment with NCI-H322M lung, 60.7%; in the experiment with HOP-62 NSCLC, 96.8%; in the experiment on NCI-H460 lung, 27.7%; in the experiment on HOP-92 NSCLC it was 28.1%. The growth was 145% in the experiment on NCI-H522 lung; 132% in the experiment with A549/ATCC NSCLC; 51.3% with 786-0 renal; 67.7% in the experiment with COLO 205 colon; 117% in the experiment with DU-145 prostate; 23.9% in the experiment on K-562 leukemia. For the same molecule, the growth is -30.1% (active) with MALME-3M melanoma; 44.7% in the experiment on MDA-MB-231 breast; 99.4% in the experiment with RXF 393 renal; 83% in the experiment on SF-268 CNS; 1.69% (active) in the experiment with SF-295 CNS; 108% in the experiment on SF-539 CNS. In addition, the results for the growth in the experiment with UACC-257 melanoma and with M14 melanoma were 140% and 41.3%, respectively.
Regarding `c1cnc2c(-c3nc4ccc5[nH]ncc5c4c4c3CCCC4)c[nH]c2c1`, the growth with NCI-H23 lung was 22.4%; in the experiment on NCI-H226 lung, 42.6%; in the experiment on NCI-H322M lung, 21.3%; in the experiment with HOP-62 NSCLC, 15%; in the experiment on NCI-H460 lung, 7.48% (active); with HOP-92 NSCLC, 40.6%. Also, the growth was -23.3% (active) in the experiment with NCI-H522 lung; 16.6% with A549/ATCC NSCLC; 32.5% in the experiment with 786-0 renal; 26.7% in the experiment with COLO 205 colon; 27.7% in the experiment on DU-145 prostate; 21% in the experiment with K-562 leukemia. The growth was 63.8% with MALME-3M melanoma; 30.7% in the experiment with MDA-MB-231 breast; 42.7% in the experiment on RXF 393 renal; 40.4% with SF-268 CNS; 32.1% in the experiment on SF-295 CNS; 42.9% in the experiment on SF-539 CNS. Further, the values for the growth in the experiment with UACC-257 melanoma and in the experiment with M14 melanoma were 98.3% and 59%, respectively.
For `C#CCOC(=O)/C=C/c1cn(-c2ccccc2)nc1-c1ccc(OC)cc1`, the growth with NCI-H23 lung was 89.1%; in the experiment on NCI-H226 lung it was 81.6%; in the experiment with NCI-H322M lung, 99.4%; with HOP-62 NSCLC, 93%; with NCI-H460 lung, 95.1%; in the experiment on HOP-92 NSCLC it was 60.8%. Moreover, the growth was 50% in the experiment on NCI-H522 lung; 77.5% in the experiment with A549/ATCC NSCLC; 98.9% in the experiment on 786-0 renal; 121% in the experiment with COLO 205 colon; 95.1% in the experiment on DU-145 prostate; 16.8% in the experiment with K-562 leukemia. In addition, the growth was 107% in the experiment with MALME-3M melanoma; 57.1% in the experiment on MDA-MB-231 breast; 73.7% with RXF 393 renal; 87.9% in the experiment with SF-268 CNS; 94.1% with SF-295 CNS; 89.4% in the experiment on SF-539 CNS. In addition, the growth in the experiment with UACC-257 melanoma is 87.5%; in the experiment on M14 melanoma, 98.8%.
